Results from PubChem BioAssay AID686978 (National Center for Advancing Translational Sciences (NCATS), 2013).
About 64,000 (15%) of roughly 420,000 compounds were called active. Not shown: some 27% with an inconclusive outcome. The call rests on the fitted dose curve; in most records, active means well fitted inhibition curve with a large enough effect; inconclusive means small, poorly fitted or top-dose-only effect; inactive means flat fitted curve, though single readings scatter. Only a sample is shown. Where a call stands in place of a potency, no number is given.

Assay: qHTS for Inhibitors of human tyrosyl-DNA phosphodiesterase 1 (TDP1): qHTS in cells in absence of CPT; further: nearly all actives have a fitted effect of over 55% in size
Settings: DT40 Tdp1-/- hTDP1 cells, no CPT, ATP luminescence, 48 h; activity change, negative = growth inhibition: at 46.2 µM (top of the series)
How it was run: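 Seeded 400 DT40-hTDP1 cells/well (vehicle DMSO, no 20 nM CPT); pinned compounds; ≥48 hr at 37 °C; CellTiter-Glo luminescence as viability measure.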
Potency means the concentration at half of the fitted maximal effect.

Row | Compound | Potency
1 | CCCC1C(=O)N2C(N(C)C)=Nc3ccc(C)cc3N2C1=O (configuration not stated) | inactive
2 | Cc1cccc(NC(=O)CSC(N)=O)c1C | 18.4 µM (active)
3 | Cc1cc(NS(=O)(=O)c2ccccc2)no1 | inactive
4 | O=C(Nc1ccc2c(c1)CCC2)c1ccc(Br)s1 | inactive
5 | COc1ccc(C(C(=O)NCC2CCCO2)N(C(=O)Cn2nnc3ccccc32)c2ccc(NC(C)=O)cc2)cc1OC (configuration not stated) | inactive
6 | Cc1ccsc1C(=O)OCC(=O)Nc1cccc(F)c1 | inactive
7 | NS(=O)(=O)c1ccc(NC(=S)NC(=O)c2cccnc2)cc1 | inactive
8 | Cn1cc(C(=O)NCc2ccccc2F)cn1 | inactive
9 | COCCNC(=O)c1ccccc1NS(=O)(=O)c1ccc(C)c([N+](=O)[O-])c1 | inactive
10 | Cc1ccc(-c2nc3c(cnn3-c3ccccc3)c(=O)o2)cc1 | inactive
11 | CCNC(=O)NNC(=O)C1CC(c2cccs2)=NO1 (configuration not stated) | inactive
12 | CNC(=S)NNC(=O)c1ccc(N(C)C)cc1 | inactive
13 | Cc1ccc(C(=O)O)cc1NC(=O)c1ccc(Cn2nc(C)c(Cl)c2C)o1 | inactive
14 | O=C(COC(=O)COc1cccc(F)c1)NCC1CCCCC1 | inactive
15 | Nc1c(Cl)cc(S(N)(=O)=O)cc1S(N)(=O)=O | inactive
16 | COc1cccc(CNC(=O)CCN2C(=S)NC(C)(C)CC2C)c1 (configuration not stated) | inactive
17 | O=C(CSc1cn(CC(=O)N2CCOCC2)c2ccccc12)Nc1ccccc1 | inactive
18 | O=C(NC(=S)NC1CCCCC1)c1ccc(Cl)cc1 | inactive
19 | CC(=O)c1ccc(N2C(=NC(=O)C(C)C)SC3CS(=O)(=O)CC32)cc1 (configuration not stated) | inactive
20 | CC1CN(C(=S)Nc2cccc(F)c2)CC(C)O1 (configuration not stated) | inactive
21 | COc1cc(NC(=O)c2cc3ccc4cccnc4c3[nH]2)cc(OC)c1OC | inactive
22 | CC(C)C[C@H](NC(=O)NCCc1ccc(Cl)cc1)C(=O)O | inactive
23 | COC(=O)c1ccccc1NC(=O)CSc1ccccn1 | inactive
24 | COc1cccc(Nc2nc3ccccc3c3nncn23)c1 | 25.9 µM (active)

Row | Compound | Potency
25 | Cc1c(C)n(Cc2ccc(Cl)cc2)c2ccc(C(=O)NCCc3ccc(S(N)(=O)=O)cc3)cc12 | 25.9 µM (active)
26 | CC1CC[C@@]23CCC4(C)[C@@]5(C)CCC6C(C)(C)C(O)CC[C@@]6(C)C5C=C[C@@]4(OC2=O)C3C1C (some centres not stated) | inactive
27 | COc1ccccc1N1CCN(c2ncnc3onc(-c4cccc(Cl)c4)c23)CC1 | inactive
28 | COc1ccccc1C(=O)c1ccccc1C(=O)c1ccccc1 | 18.4 µM (active)
29 | CNC(=S)N1CCC(NC(=O)C(Cc2ccc(F)cc2)NC(C)=O)CC1 (configuration not stated) | inactive
30 | CN(c1ccc(O)cc1)c1nc(-c2cccnc2)cs1 | inactive
31 | c1ccc2c(c1)CSc1sccc1C2=C1CCNCC1 | 16.4 µM (active)
32 | CCc1nc2cccnc2n1-c1ccc(C(=O)O)cc1 | inactive
33 | O=C(CN1CCN(c2ccccc2)CC1)Nc1ccc(F)cc1 | inactive
34 | CCOC(=O)[C@]12CCC=C1N(Cc1cccc3ccccc13)C(=O)[C@H](CC(=O)NCc1cccc(C(F)(F)F)c1)C2 | 23.1 µM (active)
35 | COc1cc(C(=O)OCCCN2CCOCC2)cc(OC)c1OC | inactive
36 | COCCCNC(=O)/C(C#N)=C/c1c(N2CCCCCC2)nc2ccccn2c1=O | inactive
37 | CC(C)c1ccc(NC(=O)NC2CCCCC2)cc1 | 20.6 µM (active)
38 | O=C(CN1CCSCC1)N/N=C/c1ccc(F)cc1 | inactive
39 | CC(=O)N=c1ncn(CC(COC(C)=O)OC(C)=O)c2nc[nH]c12 (configuration not stated) | inactive
40 | O=C(O)Cc1ccc(NC(=O)c2cccs2)cc1 | inactive
41 | CN(CC(=O)NCc1ccc(Cl)cc1)S(=O)(=O)c1cccs1 | inactive
42 | Cc1ccc(OCCNC(=O)CN2C(=O)NC3(CCCC3)C2=O)cc1 | inactive
43 | Cc1cccc(N(C(=O)c2ccc(CN3CCOCC3)o2)C(C(=O)NC2CCCCC2)c2ccc(F)cc2)c1 (configuration not stated) | inactive
44 | O=C(CN(CC1CCCO1)C(=O)CNS(=O)(=O)c1ccc(F)cc1)NCc1ccco1 (configuration not stated) | inactive
45 | Cc1cccc(Oc2c([N+](=O)[O-])c(=O)n(C)c3ccccc23)c1 | inactive
46 | O=S1(=O)CCN(Cc2ccccc2)CC1 | inactive
47 | O=C(CCS(=O)(=O)c1cc(Br)cc2c1N(C(=O)C1CC1)CC2)Nc1ccc(C(F)(F)F)cc1 | inactive
48 | Cn1cnc([N+](=O)[O-])c1Nc1ccccc1O | inactive

Row | Compound | Potency
49 | O=C(CCn1ccc2cc(S(=O)(=O)N3CCCC3)ccc21)NCc1cccc(Cl)c1 | 20.6 µM (active)
50 | Cn1c(=O)c2c(n3c4ccccc4nc13)NC(=O)CC2c1cccc(Cl)c1 (configuration not stated) | inactive
51 | CC(=O)Nc1ccc(Nc2c3ccccc3nc3ccccc23)cc1 | 0.0082 µM (active)
52 | C/C(Cc1ccccc1)=N\NC(=O)CNC(=O)c1cccc(Br)c1 | inactive
53 | Cc1cc(C)cc(NC(=O)C(OC(=O)c2ccc(O)cc2)c2ccccc2)c1 (configuration not stated) | inactive
54 | O=C(COC(=O)C1CC2CCCC(C1)C2=O)NC(=O)c1ccccc1 (configuration not stated) | inactive
55 | Nc1ccn(C2CC(O)C(CO)O2)c(=O)n1 (configuration not stated) | inactive
56 | COc1ccc(N(C)S(=O)(=O)c2cccc3nsnc23)cc1 | inactive
57 | O=C(Nc1cccnc1)c1ccc2c(c1)OCO2 | inactive
58 | O=C(NC1CCCCC1)c1ccc2c(=O)n(CC3CCCO3)c(=O)[nH]c2c1 (configuration not stated) | inactive
59 | Cc1ccc2oc(=O)c3cnn(CC(=O)NCc4ccccc4Cl)c3c2c1 | inactive
60 | O=C(NCC(F)(F)F)Nc1nnc(C(F)(F)F)s1 | inactive
61 | CC1CCN(c2ccc([N+](=O)[O-])c(SCCO)c2)CC1 | 23.1 µM (active)
62 | Cc1cccc(NC(=O)Nc2ccc(OCc3ccccc3)cc2)n1 | inactive
63 | COc1ccccc1C(=O)NCC(=O)OCC(=O)NNC(=O)c1ccc(Br)cc1 | inactive
64 | COc1ccc(NC(=O)NNC(=O)COc2cc(C)c(Cl)c(C)c2)c(OC)c1 | inactive
65 | CSc1ncc(Cl)c(C(=O)Nc2ccc(S(=O)(=O)N3CCCC(C)C3)cc2)n1 (configuration not stated) | 14.6 µM (active)
66 | O=Cc1c(Nc2ccccc2Cl)nc2ccccn2c1=O | inactive
67 | CN(Cc1ccccc1)C(=O)CCc1ccccc1 | inactive
68 | CCCOC(=O)c1[nH]c2c(c1C)C(=O)CC(c1cc(OC)c(OC)c(OC)c1)C2 (configuration not stated) | 4.61 µM (active)
69 | Cc1ccc2nc(Nc3ccccc3O)nc(-c3ccccc3)c2c1 | inactive
70 | Cc1ccc(C(CNC(=O)Nc2ccccc2)N2CCN(C)CC2)cc1 (configuration not stated) | inactive
71 | N#Cc1cccc(CN2CCC(=O)N([C@H](CO)c3ccccc3)CC2)c1 | inactive
72 | O=C(CC1N=C2c3ccccc3N=C(SCc3cccc(Cl)c3)N2C1=O)NCc1ccc2c(c1)OCO2 (configuration not stated) | 20.6 µM (active)
